Data published in PubChem BioAssay (Tox21).
Values joined by “and” are separate entries in the source; they are usually repeats but may differ in a detail not shown here. Identical values can stand only once. Results filed as inconclusive are left out. Active and inactive are the calls of the source. Unless noted, calls follow the shape of the dose curve; as a rule, active = well fitted curve in the direction sought with a large enough effect in the repeat runs; inconclusive = weak or mixed curves; inactive = no such curve, though single readings can be large; an effect the other way counts as inactive or inconclusive.

Key:
[1] = qHTS assay to identify small molecule agonists of the estrogen receptor alpha (ER-alpha) signaling pathway in the presence of an antagonist - cell viability counter screen (AID 1259386);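 also: series mostly up to about 92 µM; cells exposed to compounds for 22 h at 37 °C before the viability read; % is scaled to controls: 0 for no effect and ±100 for the full control effect; nearly all actives have a fitted effect of over 30% in size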
How it was run: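 Cells are starved of estrogens for 5 days in charcoal-stripped serum, seeded for 24hr and co-treated with ICI-182,780 (10.0nM final) and test compounds. After 22hr at 37C, viability is read as CellTiter-Fluor fluorescence.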

[2] = target: Progesterone receptor (Homo sapiens) (UniProt P06401); assay: qHTS assay to identify small molecule agonists of the progesterone receptor (PR) signaling pathway (AID 1346784; calls by dose curve; also: nearly all actives have a fitted effect of over 30% in size; also: potency is read from the fitted curve at half-maximal effect; as to activation: % is scaled to controls: 0 for no effect and ±100 for the full control effect)
Progesterone receptor (Homo sapiens), sequence (P06401 whole entry, looked up): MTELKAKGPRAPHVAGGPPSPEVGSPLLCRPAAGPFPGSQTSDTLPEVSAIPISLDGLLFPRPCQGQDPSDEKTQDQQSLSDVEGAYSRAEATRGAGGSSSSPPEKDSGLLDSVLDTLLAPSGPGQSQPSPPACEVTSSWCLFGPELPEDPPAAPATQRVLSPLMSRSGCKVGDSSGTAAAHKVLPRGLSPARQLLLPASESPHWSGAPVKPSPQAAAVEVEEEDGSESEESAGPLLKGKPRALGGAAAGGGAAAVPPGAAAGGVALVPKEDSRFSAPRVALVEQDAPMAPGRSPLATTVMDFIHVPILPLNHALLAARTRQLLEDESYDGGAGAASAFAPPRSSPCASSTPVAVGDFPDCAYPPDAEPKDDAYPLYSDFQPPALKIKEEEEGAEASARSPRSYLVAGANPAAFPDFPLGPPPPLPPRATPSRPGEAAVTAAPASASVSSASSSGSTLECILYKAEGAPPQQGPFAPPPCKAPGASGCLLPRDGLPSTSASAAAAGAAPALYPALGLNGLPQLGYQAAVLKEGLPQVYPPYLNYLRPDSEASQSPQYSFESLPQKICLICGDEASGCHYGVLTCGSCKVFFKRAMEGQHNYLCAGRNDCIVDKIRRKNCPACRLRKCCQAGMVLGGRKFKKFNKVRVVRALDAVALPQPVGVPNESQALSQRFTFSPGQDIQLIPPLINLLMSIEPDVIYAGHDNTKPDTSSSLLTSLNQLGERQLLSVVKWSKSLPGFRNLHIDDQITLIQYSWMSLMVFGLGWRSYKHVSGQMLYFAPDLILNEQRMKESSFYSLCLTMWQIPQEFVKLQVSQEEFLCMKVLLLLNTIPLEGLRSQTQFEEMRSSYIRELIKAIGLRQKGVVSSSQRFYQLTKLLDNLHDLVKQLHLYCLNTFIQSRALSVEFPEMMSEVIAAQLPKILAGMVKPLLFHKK
How it was run: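 Seed PR-UAS-bla HEK 293T cells (2% charcoal-stripped FBS), incubate 6 hr at 37C; add compounds in DMSO, 16 hr at 37C; add LiveBLAzer B/G substrate, 2 hr RT; read fluorescence intensity.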

[3] = target: Progesterone receptor (Homo sapiens) (UniProt P06401); assay: qHTS assay to identify small molecule antagonists of the progesterone receptor (PR) signaling pathway (AID 1346795; active = well fitted inhibition curve with a large enough effect in the signal ratio in the repeat runs, not every such curve was filed as active; the % refers to the signal ratio; also: potency is read from the fitted curve at half-maximal effect; as to activity change, negative = inhibition: % is scaled to controls: 0 for no effect and ±100 for the full control effect)
How it was run: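 Screening used a GripTite HEK293T line with PR-responsive UAS-beta-lactamase. Cells were challenged with compound in the presence of 1 nM R5020 final for 16 hr at 37C; B/G FRET substrate, 2 hr room temperature, fluorescence.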

[4] = qHTS assay to identify small molecule antagonists of the progesterone receptor (PR) signaling pathway - cell viability counter screen (AID 1346798); also: series mostly up to about 92 µM; % is scaled to controls: 0 for no effect and ±100 for the full control effect; nearly all actives have a fitted effect of over 50% in size
How it was run: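 Measures cytotoxicity in parallel with the PR antagonist reporter read: HEK293T PR-UAS-bla cells get compound and R5020 for 16 hr, and remaining viable cells are quantified by CellTiter-Glo luminescence.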

[5] = qHTS assay to identify small molecule agonists of the progesterone receptor (PR) signaling pathway - cell viability counter screen (AID 1346799; calls by dose curve; also: % is scaled to controls: 0 for no effect and ±100 for the full control effect; nearly all actives have a fitted effect of over 45% in size)
How it was run: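 Using the same plates as the PR reporter screen, HEK293T PR-UAS-bla cells received compounds for 16 hr at 37C and were then lysed with CellTiter-Glo; luminescence was read 30 min later at room temperature.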

[6] = qHTS assay to identify small molecule antagonists of the TGF-beta/Smad signaling pathway - cell viability counter screen (AID 1346824); also: % is scaled to controls: 0 for no effect and ±100 for the full control effect; nearly all actives have a fitted effect of over 50% in size
How it was run: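 SBE-bla HEK 293T cells were plated overnight at 37 C, then given compounds in DMSO plus TGF-beta1 (added as 0.25 ng/mL solution) for 5 hr. After the bla read, CellTiter-Glo was added to the same wells and luminescence read after 30 min at room temperature.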

[7] = qHTS assay to identify small molecule agonists of the TGF-beta/Smad signaling pathway - cell viability counter screen (AID 1346829); also: top concentration of the series differs between compounds; % is scaled to controls: 0 for no effect and ±100 for the full control effect; nearly all actives have a fitted effect of over 45% in size
How it was run: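 Compound-treated SBE-bla HEK 293T cells (5 hr, 37 C) were assessed for viability with CellTiter-Glo in parallel with the reporter read.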

[8] = qHTS assay to identify small molecule agonists of the TGF-beta/Smad signaling pathway (AID 1346859; active = well fitted activation curve with a large enough effect in the signal ratio in the repeat runs, not every such curve was filed as active; the % refers to the signal ratio; also: series mostly up to about 77 µM; % is scaled to controls: 0 for no effect and ±100 for the full control effect)
How it was run: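 Beta-lactamase reporter activity downstream of Smad binding elements was measured in stably transfected HEK 293T cells; compounds were incubated for 5 hr, substrate for 2 hr at room temperature.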

[9] = target: Thyrotropin-releasing hormone receptor (Homo sapiens) (UniProt P34981); assay: qHTS assay to identify small molecule antagonists of the thyrotropin-releasing hormone receptor (TRHR) signaling pathway (AID 1346877; active = well fitted inhibition curve with a large enough effect in the repeat runs, not every such curve was filed as active; also: series mostly up to about 51 µM; % is scaled to controls: 0 for no effect and ±100 for the full control effect)
Thyrotropin-releasing hormone receptor (Homo sapiens), sequence (P34981 whole entry, looked up): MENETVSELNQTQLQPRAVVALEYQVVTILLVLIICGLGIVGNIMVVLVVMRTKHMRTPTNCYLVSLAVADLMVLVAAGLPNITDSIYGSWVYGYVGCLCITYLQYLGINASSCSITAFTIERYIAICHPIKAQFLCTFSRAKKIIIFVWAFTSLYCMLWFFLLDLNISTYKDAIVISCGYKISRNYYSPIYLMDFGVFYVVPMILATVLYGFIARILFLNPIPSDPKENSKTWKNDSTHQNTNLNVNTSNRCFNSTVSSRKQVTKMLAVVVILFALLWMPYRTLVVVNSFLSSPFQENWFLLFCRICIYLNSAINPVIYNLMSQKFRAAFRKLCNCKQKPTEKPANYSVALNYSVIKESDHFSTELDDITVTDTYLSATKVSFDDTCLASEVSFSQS
How it was run: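 Cells (TRHR-HEK293) are plated and kept 18 h at 37 °C/5% CO2. A calcium-sensitive dye is added for 2 h, compound follows for 5 min at room temperature, and TRH is then given at 1 nM final.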

[10] = Human pregnane X receptor (PXR) small molecule agonists, qHTS cell viability counter screen (AID 1346977); also: % is scaled to controls: 0 for no effect and ±100 for the full control effect; nearly all actives have a fitted effect of over 50% in size
How it was run: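 After a 5hr pre-incubation, PXR-Luc HepG2 cells received compounds plus positive control in DMSO and were kept 24hr at 37C. Cell viability was quantified by fluorescence from CellTiter-Fluor added for the final hour.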

[11] = Caspase-3/7 induction in HepG2 cells by small molecules, qHTS assay (AID 1346978); also: % is scaled to controls: 0 for no effect and ±100 for the full control effect; nearly all actives have a fitted effect of over 15% in size
How it was run: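 Wild-type HepG2 cells (2,000/well) were settled 5 h at 37 C, 5% CO2, then exposed to compounds in DMSO for 17 h. Caspase-3/7 activity was read by luminescence 30 min after adding Caspase-Glo 3/7 reagent at room temperature.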

[12] = Caspase-3/7 induction in CHO-K1 cells by small molecules, qHTS cell viability counter screen (AID 1346979); also: % is scaled to controls: 0 for no effect and ±100 for the full control effect; nearly all actives have a fitted effect of over 35% in size
How it was run: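 Multiplexed with Caspase-Glo 3/7 in CHO-K1 cells, this counter screen added CellTiter-Fluor after 16hr of compound exposure and recorded fluorescence 1hr later.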

[13] = Caspase-3/7 induction in CHO-K1 cells by small molecules, qHTS assay (AID 1346980); also: % is scaled to controls: 0 for no effect and ±100 for the full control effect; nearly all actives have a fitted effect of over 15% in size
How it was run: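 Wild-type cells were seeded at 1,500 per well and settled 5 hr at 37 C, 5% CO2, then exposed to DMSO-dissolved compounds for 17 hr. Caspase-Glo 3/7 reagent was added, and luminescence was read after 30min at room temperature.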

[14] = Caspase-3/7 induction in HepG2 cells by small molecules, qHTS cell viability counter screen (AID 1346981); also: series mostly up to about 92 µM; % is scaled to controls: 0 for no effect and ±100 for the full control effect; nearly all actives have a fitted effect of over 30% in size
How it was run: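 Steps: seed 2,000 HepG2 cells per well; incubate 5 hr at 37 C; pin-add compounds in DMSO; incubate 16 hr; add CellTiter-Fluor; after 1 hr at 37 C and 5% CO2, read fluorescence.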

[15] = target: Nuclear receptor subfamily 1 group I member 2 (Homo sapiens) (UniProt O75469); assay: Human pregnane X receptor (PXR) small molecule agonists, qHTS assay (AID 1346982); also: nearly all actives have a fitted effect of over 35% in size; also: potency is read from the fitted curve at half-maximal effect
Nuclear receptor subfamily 1 group I member 2 (Homo sapiens), sequence (O75469 whole entry, looked up): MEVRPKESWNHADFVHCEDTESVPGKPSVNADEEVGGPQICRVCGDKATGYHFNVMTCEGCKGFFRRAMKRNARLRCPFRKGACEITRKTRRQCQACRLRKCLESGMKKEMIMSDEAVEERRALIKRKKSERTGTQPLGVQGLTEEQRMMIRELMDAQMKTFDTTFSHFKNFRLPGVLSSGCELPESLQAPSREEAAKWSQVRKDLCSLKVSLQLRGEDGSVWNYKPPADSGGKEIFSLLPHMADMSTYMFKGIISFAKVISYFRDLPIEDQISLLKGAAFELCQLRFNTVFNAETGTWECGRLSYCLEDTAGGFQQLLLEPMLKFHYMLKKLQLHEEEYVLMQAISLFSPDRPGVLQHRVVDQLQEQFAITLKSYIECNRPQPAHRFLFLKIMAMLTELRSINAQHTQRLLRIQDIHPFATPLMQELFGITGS
How it was run: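 Agonist mode qHTS: PXR-Luc HepG2 cells plated 5 hr before DMSO-dissolved compounds were pinned in, cultured 24 hr at 37 C, 5% CO2; ONE-Glo luminescence readout.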

[16] = target: Cytochrome P450 2D6 (Homo sapiens) (UniProt P10635); assay: Cytochrome P450 Family 2 Subfamily D Member 6 (CYP2D6) small molecule antagonists: luciferase reporter qHTS assay (AID 1671196); also: nearly all actives have a fitted effect of over 50% in size; also: potency is read from the fitted curve at half-maximal effect
Cytochrome P450 2D6 (Homo sapiens), sequence (P10635 whole entry, looked up): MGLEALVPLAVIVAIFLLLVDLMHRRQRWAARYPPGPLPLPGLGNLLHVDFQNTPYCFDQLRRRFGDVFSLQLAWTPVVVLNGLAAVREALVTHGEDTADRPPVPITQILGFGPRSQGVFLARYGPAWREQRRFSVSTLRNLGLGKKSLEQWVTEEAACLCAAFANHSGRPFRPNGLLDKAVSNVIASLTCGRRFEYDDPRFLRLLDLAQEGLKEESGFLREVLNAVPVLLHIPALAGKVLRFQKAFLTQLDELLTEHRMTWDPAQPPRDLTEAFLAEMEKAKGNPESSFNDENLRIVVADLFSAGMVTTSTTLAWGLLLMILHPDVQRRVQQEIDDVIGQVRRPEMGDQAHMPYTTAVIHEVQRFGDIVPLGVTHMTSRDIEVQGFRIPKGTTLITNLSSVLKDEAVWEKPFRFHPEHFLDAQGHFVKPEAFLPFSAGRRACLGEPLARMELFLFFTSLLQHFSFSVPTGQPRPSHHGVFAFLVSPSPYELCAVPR
How it was run: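 P450-Glo format: CYP2D6 converts a proluciferin substrate to luciferin in an NADPH-driven reaction lasting 1 h at room temperature. Light output, proportional to CYP2D6 activity, reflects interference by test chemicals.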

[17] = target: Nuclear receptor subfamily 1 group I member 2 (Homo sapiens) (UniProt O75469); assay: CYP3A4 induction through human pregnane X receptor (PXR) by small molecules, qHTS assay (AID 1346984); also: % is scaled to controls: 0 for no effect and ±100 for the full control effect; nearly all actives have a fitted effect of over 40% in size
How it was run: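 Steps: seed DPX-2 cells, 5 hr at 37C; pin-transfer compounds; 24 hr at 37C; add Luciferin-IPA (3uM final), 3 hr at 37C; add One-Glo, 30 min RT; read luminescence.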

[18] = target: Nuclear receptor subfamily 1 group I member 2 (Homo sapiens) (UniProt O75469); assay: Human pregnane X receptor (PXR) activation by small molecules, qHTS assay (AID 1346985); also: potency is read from the fitted curve at half-maximal effect; nearly all actives have a fitted effect of over 40% in size
How it was run: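 DPX-2 cells (HepG2 co-transfected with a PXR response element and a CYP3A4-promoter luciferase construct) were seeded at 2,000 per well, rested 5 hr at 37C, then exposed to DMSO-dissolved compounds for 24 hr. Activation was read as luciferase luminescence.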

[19] = target: Nuclear receptor subfamily 1 group I member 2 (Rattus norvegicus) (UniProt Q9R1A7); assay: Rat pregnane X receptor (rPXR) activation by small molecules, qHTS assay (AID 1346983); conditions: rPXR luciferase reporter cells, One-Glo luminescence, 24 h; max activation: hits give high values; also: % is scaled to controls: 0 for no effect and ±100 for the full control effect; nearly all actives have a fitted effect of over 20% in size
Nuclear receptor subfamily 1 group I member 2 (Rattus norvegicus), sequence (Q9R1A7 whole entry, looked up): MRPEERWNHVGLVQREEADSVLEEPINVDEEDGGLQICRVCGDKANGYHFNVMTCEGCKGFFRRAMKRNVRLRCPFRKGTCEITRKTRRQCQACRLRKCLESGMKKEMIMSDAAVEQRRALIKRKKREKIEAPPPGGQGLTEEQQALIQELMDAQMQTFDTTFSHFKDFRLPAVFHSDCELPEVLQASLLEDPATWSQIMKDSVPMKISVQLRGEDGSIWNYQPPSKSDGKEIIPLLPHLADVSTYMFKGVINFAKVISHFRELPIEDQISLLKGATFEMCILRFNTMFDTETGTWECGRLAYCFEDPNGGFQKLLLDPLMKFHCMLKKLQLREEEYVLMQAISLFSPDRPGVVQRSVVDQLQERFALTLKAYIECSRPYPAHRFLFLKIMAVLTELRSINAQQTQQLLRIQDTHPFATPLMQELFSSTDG
How it was run: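 Cell-based rPXR luciferase reporter assay, 2,000 cells per well, rested 5hr at 37 C before compound addition in DMSO, then 24 hr at 37 C. One-Glo reagent was added and luminescence read after 30 min at room temperature.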

Nc1c(I)cc(I)c(C(=O)N(CCC(=O)O)c2ccccc2)c1I
inactive: Potency [1] | Potency [2] | Potency [3] | Potency [4] | Potency [5] | outcome [6] | outcome [7] | outcome [8] | outcome [9] | Potency [10] | Potency [11] | Potency [12] | outcome [13] | Potency [14] | Potency [16]
active: Potency [15] 26.6 µM

Cc1oncc1C(=O)Nc1ccc(C(F)(F)F)cc1
inactive: Potency [1] | Potency [2] | Potency [4] | Potency [5] | outcome [6] | outcome [7] | outcome [8] | Potency [10] | Potency [11] | Potency [12] | outcome [13] | Potency [14] | Potency [17]
active: Potency [3] 61.1 µM | Potency [15] 12.2 µM and 1.5 µM | Potency [18] 708 nM | Potency [16] 31.7 µM

CCCCCCOC(=O)CCCCCCCC(=O)OCCCCCC
inactive: Potency [1] | Potency [2] | Potency [3] | Potency [4] | Potency [5] | outcome [6] | outcome [8] | outcome [9] | Potency [10] | Potency [12] | outcome [13] | Potency [14] | Potency [15] | Potency [16]

CCc1cccc(N(C)C(N)=Nc2cccc3ccccc23)c1
inactive: Potency [1] | Potency [2] | Potency [3] | Potency [4] | Potency [5] | outcome [6] | outcome [7] | outcome [8] | Potency [11] | Potency [12] | outcome [13] | Potency [14] | max activation [19] -1.24%

C=CCCCCCCCCCCCCCCCC
active: Potency [2] 733 nM
inactive: activity change, negative = cytotoxicity [1] -0.26% [at 8.39 µM] | activity change, negative = inhibition [3] 15.4% [at 8.39 µM] | activity change, negative = cytotoxicity [4] 4.23% [at 8.39 µM] | activity change, negative = cytotoxicity [5] 14.5% [at 8.39 µM] | viability change, negative = cytotoxic [6] 2.26% [at 6.97 µM] | activity change, negative = cytotoxicity [7] 3.28% [at 6.97 µM] | activation [8] 2.93% [at 6.97 µM] | activity change, negative = cytotoxicity [10] 0.0327% [at 8.39 µM] | caspase activation [11] -6.49% [at 8.39 µM] | activity change, negative = cytotoxicity [12] 7.02% [at 8.39 µM] | caspase-3/7 activation [13] 0.114% [at 8.39 µM] | activity change, negative = cytotoxicity [14] -1.16% [at 8.39 µM] | activity change, negative = inhibition [16] 0.602% [at 10.5 µM]

CCCCCCCCCCCCCCCCBr
inactive: activity change, negative = cytotoxicity [1] 0.981% [at 19 µM] | activation [2] 1.24% [at 19 µM] | activity change, negative = inhibition [3] -0.513% [at 18.9 µM] | activity change, negative = cytotoxicity [4] 0.653% [at 18.9 µM] | activity change, negative = cytotoxicity [5] 9.85% [at 19 µM] | viability change, negative = cytotoxic [6] -3.09% [at 15.8 µM] | activity change, negative = cytotoxicity [7] -1.12% [at 15.8 µM] | activation [8] -2.16% [at 15.8 µM] | activity change, negative = cytotoxicity [10] -1.37% [at 19 µM] | caspase activation [11] 2.76% [at 19 µM] | activity change, negative = cytotoxicity [12] 4.02% [at 19 µM] | activation [15] -5.34% [at 19 µM] | activity change, negative = inhibition [16] -8.89% [at 23.6 µM]

Cc1nc2ccccc2s1
inactive: Potency [1] | Potency [2] | Potency [3] | Potency [4] | Potency [5] | outcome [6] | outcome [7] | outcome [8] | Potency [10] | Potency [11] | Potency [12] | outcome [13] | Potency [14] | Potency [15] | Potency [16]

COC(=O)c1cc(S(N)(=O)=O)ccc1OC
inactive: Potency [1] | Potency [2] | Potency [3] | Potency [4] | Potency [5] | outcome [6] | Potency [10] | Potency [11] | Potency [12] | Potency [14] | Potency [15] | Potency [16]

O=Cc1c(Cl)cccc1Cl
inactive: Potency [1] | Potency [2] | Potency [3] | Potency [4] | Potency [5] | outcome [6] | outcome [7] | outcome [9] | Potency [10] | Potency [11] | Potency [12] | outcome [13] | Potency [14] | Potency [15] | Potency [16]
